The values below come from PubChem BioAssay (Tox21).

Assay [1] in a line: qHTS assay to identify small molecule antagonists of the glucocorticoid receptor (GR) signaling pathway - cell viability counter screen (AID 720693). Note: nearly all actives have a fitted effect of over 55% in size. Note: potency is the fitted concentration of half-maximal effect.
Assay [2] can be described thus: qHTS assay for identifying genotoxic compounds that show differential cytotoxicity against isogenic chicken DT40 cell lines with known DNA damage response pathways - wild type cell line (AID 743012). Note: nearly all actives have a fitted effect of over 60% in size. Note: potency is the fitted concentration of half-maximal effect. Summed up:
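Cytotoxicity in repair-proficient parental chicken DT40 cells serves as the comparator for Rad54/Ku70- and Rev3-deficient lines. Cells were exposed to compounds for 40 h at 37 C/5% CO2, and ATP-based luminescence (CellTiter-Glo) measured viability.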

Assay [3] in a line: qHTS assay for identifying genotoxic compounds that show differential cytotoxicity against isogenic chicken DT40 cell lines with known DNA damage response pathways - Rev3 mutant cell line (AID 743014). Note: nearly all actives have a fitted effect of over 55% in size. Note: potency is the fitted concentration of half-maximal effect.
Assay [4] in a line: qHTS assay for identifying genotoxic compounds that show differential cytotoxicity against isogenic chicken DT40 cell lines with known DNA damage response pathways - Rad54/Ku70 mutant cell line (AID 743015). Note: nearly all actives have a fitted effect of over 60% in size. Note: potency is the fitted concentration of half-maximal effect.
Assay [5] in a line: qHTS assay to identify small molecule antagonists of the androgen receptor (AR) signaling pathway - cell viability counter screen (AID 743033; note: nearly all actives have a fitted effect of over 45% in size; note: potency is the fitted concentration of half-maximal effect).
A short description of assay [6]: qHTS assay to identify small molecule antagonists of the androgen receptor (AR) signaling pathway using the MDA cell line - cell viability counter screen (AID 743041; note: nearly all actives have a fitted effect of over 45% in size; note: potency is the fitted concentration of half-maximal effect). In outline:
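Cytotoxicity counter screen: MDA-kb2 AR-luc cells, compound + R1881, 16 h, 37C, 0% CO2; CellTiter-Fluor added at 15.5 h, fluorescence read after 30 min.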

Assay [7] in a line: qHTS assay to identify small molecule antagonists of the thyroid receptor (TR) signaling pathway - cell viability counter screen (AID 743064). Note: nearly all actives have a fitted effect of over 50% in size. Note: potency is the fitted concentration of half-maximal effect. Summed up:
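Viability of T3-stimulated (1 nM final) GH3.TRE-Luc cells is measured by CellTiter-Fluor fluorescence after 23.5 h compound exposure at 37 °C plus 30 min reagent incubation.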

A short description of assay [8]: qHTS assay to identify small molecule antagonists of the thyroid receptor (TR) signaling pathway (AID 743065). Note: nearly all actives have a fitted effect of over 55% in size. Note: potency is the fitted concentration of half-maximal effect. Summed up: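 GH3.TRE-Luc rat pituitary cells (two TREs driving luciferase) were dosed with compound, then stimulated with 1 nM T3 (final) for 23.5 h at 37 C. ONE-Glo luminescence was the read-out, with CellTiter-Fluor fluorescence as the cytotoxicity counter-screen.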

Assay [9] deals with thyroid hormone receptor (rat, GH3 cells). The assay can be described thus: qHTS assay to identify small molecule agonists of the thyroid receptor (TR) signaling pathway (AID 743066; calls by dose curve; note: % is set by controls: 0 for no effect and ±100 for the full control effect).
Assay [10] concerns the target Estrogen receptor (Homo sapiens) (UniProt P03372). Description: qHTS assay to identify small molecule antagonists of the estrogen receptor alpha (ER-alpha) signaling pathway (AID 743069; active = well fitted curve in the direction sought with a large enough effect in the signal ratio in the repeat runs, not every such curve was filed as active; inconclusive = weak or mixed curves, or effect the other way; inactive = no such curve, though single readings can be large or run the other way; the % refers to the signal ratio; note: % is set by controls: 0 for no effect and ±100 for the full control effect). In outline:
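Beta-lactamase FRET fluorescence is read after 2 hr at room temperature with LiveBLAzer B/G substrate. Before that, ER-alpha-bla HEK293 cells sit 4 hr after plating, then receive compound plus 17beta-estradiol and incubate 18 hr at 37C.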

Assay [11] has the same target. The assay can be described thus: qHTS assay to identify small molecule agonists of the estrogen receptor alpha (ER-alpha) signaling pathway (AID 743075; calls by dose curve;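 note: HEK293 GripTite cells with ER-alpha and UAS-driven beta-lactamase reporter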; note: potency is the fitted concentration of half-maximal effect; for activation: % is set by controls: 0 for no effect and ±100 for the full control effect).
For assay [12] the target is unchanged. The assay can be described thus: qHTS assay to identify small molecule agonists of the estrogen receptor alpha (ER-alpha) signaling pathway using the BG1 cell line (AID 743079). Note: % is set by controls: 0 for no effect and ±100 for the full control effect; nearly all actives have a fitted effect of over 20% in size. The conditions noted are these: BG1Luc4E2 cells, ERE-luciferase agonist, 22 h; activation: at 70.3 µM (top of the series) unless noted.
The nature of assay [13]: qHTS assay to identify small molecule antagonists of the estrogen receptor alpha (ER-alpha) signaling pathway using the BG1 cell line (AID 743080; calls by dose curve;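 note: BG1 cells stimulated with 17beta-estradiol alongside compound; % is set by controls: 0 for no effect and ±100 for the full control effect; nearly all actives have a fitted effect of over 25% in size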). In outline: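 BG1-Luc-4E2 cells (endogenous full-length ER-alpha, 4xERE luciferase) hormone-starved 5 days in charcoal-stripped FBS, plated 4,000/well for 24 h, then compound plus 17beta-estradiol for 21.5 h at 37 C; ONE-Glo luminescence read.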

Assay [14] can be described thus: qHTS assay to identify small molecule antagonists of the estrogen receptor alpha (ER-alpha) signaling pathway using the BG1 cell line - cell viability counter screen (AID 743081).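 Note: compound given together with 17beta-estradiol as the ER stimulus; nearly all actives have a fitted effect of over 45% in size.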 Note: potency is the fitted concentration of half-maximal effect.
For a further assay, the target named is Aromatase (Homo sapiens) (UniProt P11511). The assay can be described thus: qHTS assay to identify aromatase inhibitors (AID 743083). Note: nearly all actives have a fitted effect of over 55% in size. Note: potency is the fitted concentration of half-maximal effect.
Sequence of Aromatase (Homo sapiens) (P11511 whole entry, looked up): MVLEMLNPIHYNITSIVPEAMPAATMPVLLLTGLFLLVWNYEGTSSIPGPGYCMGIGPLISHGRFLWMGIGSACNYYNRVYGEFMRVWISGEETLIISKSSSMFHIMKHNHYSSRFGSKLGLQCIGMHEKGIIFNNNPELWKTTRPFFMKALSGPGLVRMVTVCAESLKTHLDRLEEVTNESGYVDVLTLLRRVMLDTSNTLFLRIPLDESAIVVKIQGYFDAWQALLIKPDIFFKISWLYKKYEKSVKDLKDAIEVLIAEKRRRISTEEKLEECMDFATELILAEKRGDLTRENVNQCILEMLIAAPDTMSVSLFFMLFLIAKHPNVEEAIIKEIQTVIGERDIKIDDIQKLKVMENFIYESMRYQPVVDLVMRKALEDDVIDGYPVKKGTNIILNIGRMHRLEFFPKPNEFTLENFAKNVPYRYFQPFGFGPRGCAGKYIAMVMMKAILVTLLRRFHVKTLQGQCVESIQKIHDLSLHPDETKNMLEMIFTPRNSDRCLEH
In assay [15] the target is Androgen receptor (Homo sapiens) (UniProt P10275). Description: qHTS assay to identify small molecule antagonists of the androgen receptor (AR) signaling pathway (AID 743035; active = well fitted inhibition curve with a large enough effect in the signal ratio in the repeat runs, not every such curve was filed as active; inconclusive = weak or mixed curves, or effect the other way; inactive = no such curve, though single readings can be large or run the other way; the % refers to the signal ratio; note: potency is the fitted concentration of half-maximal effect). Summed up: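 Steps: seed AR-UAS-bla GripTite HEK293 cells, incubate 4 h at 37C; pin in test compound, then add agonist R1881; incubate 16 h at 37C; add LiveBLAzer B/G FRET substrate, 2 h at room temperature; read fluorescence.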
Sequence of Androgen receptor (Homo sapiens) (P10275 whole entry, looked up): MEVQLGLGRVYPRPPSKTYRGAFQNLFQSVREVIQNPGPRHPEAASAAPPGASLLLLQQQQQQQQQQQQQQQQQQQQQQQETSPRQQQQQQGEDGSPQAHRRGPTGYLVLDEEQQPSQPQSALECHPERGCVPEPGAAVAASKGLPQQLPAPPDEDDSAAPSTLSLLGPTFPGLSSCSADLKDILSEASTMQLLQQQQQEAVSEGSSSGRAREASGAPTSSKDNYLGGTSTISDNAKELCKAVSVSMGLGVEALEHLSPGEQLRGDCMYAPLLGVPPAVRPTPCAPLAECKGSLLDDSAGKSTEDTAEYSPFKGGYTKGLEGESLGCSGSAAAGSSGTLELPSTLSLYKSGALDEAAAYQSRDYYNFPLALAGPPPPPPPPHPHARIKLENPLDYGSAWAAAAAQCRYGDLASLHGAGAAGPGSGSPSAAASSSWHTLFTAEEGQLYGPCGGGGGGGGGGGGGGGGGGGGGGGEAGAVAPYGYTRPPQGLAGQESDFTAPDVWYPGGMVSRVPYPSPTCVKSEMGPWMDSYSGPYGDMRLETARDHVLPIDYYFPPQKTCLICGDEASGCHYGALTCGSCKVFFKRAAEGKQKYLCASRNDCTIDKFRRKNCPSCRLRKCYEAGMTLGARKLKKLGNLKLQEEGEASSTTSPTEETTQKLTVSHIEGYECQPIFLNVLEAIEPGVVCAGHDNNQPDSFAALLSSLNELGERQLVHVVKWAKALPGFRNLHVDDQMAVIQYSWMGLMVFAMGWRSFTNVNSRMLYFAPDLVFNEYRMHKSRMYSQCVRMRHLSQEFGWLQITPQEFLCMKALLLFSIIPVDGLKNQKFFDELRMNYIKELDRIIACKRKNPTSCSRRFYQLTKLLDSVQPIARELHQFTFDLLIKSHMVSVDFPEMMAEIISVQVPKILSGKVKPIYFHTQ

Assay [16] has the same target. Description: qHTS assay to identify small molecule agonists of the androgen receptor (AR) signaling pathway (AID 743036; active = well fitted activation curve with a large enough effect in the signal ratio in the repeat runs, with a control signal flat, not every such curve was filed as active; inconclusive = weak or mixed curves, or effect the other way; inactive = no such curve, though single readings can be large or run the other way; the % refers to the signal ratio; note: % is set by controls: 0 for no effect and ±100 for the full control effect). Summed up: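 Screening used 2,000 AR-bla HEK293 cells per well, treated 16 h at 37C with test compounds in DMSO alongside positive and DMSO-only controls; beta-lactamase activity was then read by LiveBLAzer B/G FRET fluorescence after 2 h at room temperature.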

For assay [17] the target is unchanged. The assay can be described thus: qHTS assay to identify small molecule agonists of the androgen receptor (AR) signaling pathway using the MDA cell line (AID 743040; note: % is set by controls: 0 for no effect and ±100 for the full control effect; nearly all actives have a fitted effect of over 20% in size). The following applies: MDA-kb2 AR-luc cells, MMTV luciferase, 16 h, stronger effect = higher value. Summed up:
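Luciferase read-out, ONE-Glo, 30 min RT. Cells: MDA-kb2 AR-luc, MMTV promoter with AR and GR response elements. Compound exposure 16 h, 37C, 0% CO2, after 5 h pre-incubation. qHTS agonist mode.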

Assay [18] is described as follows: qHTS assay to identify small molecule antagonists of the estrogen receptor alpha (ER-alpha) signaling pathway - cell viability counter screen (AID 743074; calls by dose curve;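 note: HEK293 cells carrying ER-alpha-UAS-bla reporter stimulated with 17beta-estradiol; nearly all actives have a fitted effect of over 45% in size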; note: potency is the fitted concentration of half-maximal effect).
Assay [19] addresses Androgen receptor (Homo sapiens) (UniProt P10275). The assay can be described thus: qHTS assay to identify small molecule antagonists of the androgen receptor (AR) signaling pathway using the MDA cell line (AID 743042). Summed up: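 MDA-kb2 breast carcinoma cells carrying MMTV-luciferase (AR/GR responsive) were co-treated with compounds and the agonist R1881 for 16 h at 37C. Inhibition read as ONE-Glo luminescence; CellTiter-Fluor fluorescence measured in parallel for cytotoxicity.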

Values joined by “and” are separate entries in the source; they are usually repeats but may differ in a detail not shown here. Equal entries are not always repeated. A structure can be active in one record and inactive in another. Active and inactive are the calls of the source. Unless noted, calls come from the whole dose curve; as a rule, active = well fitted curve in the direction sought with a large enough effect in the repeat runs; inconclusive = weak or mixed curves; inactive = no such curve, though single readings can be large; an effect the other way counts as inactive or inconclusive.

Sequence of Estrogen receptor (Homo sapiens) (P03372 whole entry, looked up): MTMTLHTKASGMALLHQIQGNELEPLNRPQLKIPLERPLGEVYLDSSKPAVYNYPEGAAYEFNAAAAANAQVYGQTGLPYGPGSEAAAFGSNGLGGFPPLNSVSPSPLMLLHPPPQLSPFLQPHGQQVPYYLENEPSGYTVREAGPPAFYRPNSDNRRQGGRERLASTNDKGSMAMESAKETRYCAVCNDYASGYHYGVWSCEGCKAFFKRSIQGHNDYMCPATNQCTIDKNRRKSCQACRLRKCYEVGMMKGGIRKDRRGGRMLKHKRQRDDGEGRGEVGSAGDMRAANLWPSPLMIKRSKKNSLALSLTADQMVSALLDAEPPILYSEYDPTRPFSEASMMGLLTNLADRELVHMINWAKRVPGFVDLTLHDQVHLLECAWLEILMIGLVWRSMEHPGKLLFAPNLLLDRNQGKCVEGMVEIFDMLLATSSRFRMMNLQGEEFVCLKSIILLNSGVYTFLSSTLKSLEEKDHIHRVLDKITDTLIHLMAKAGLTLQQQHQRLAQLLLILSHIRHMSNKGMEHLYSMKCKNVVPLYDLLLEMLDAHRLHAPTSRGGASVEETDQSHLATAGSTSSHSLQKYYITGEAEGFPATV

As for `ClCc1ccccn1`, the Potency entry in [1], in assay [2], in assay [3], in assay [4], in assay [5] and in assay [6] was “inactive” each time. For the same molecule, the Potency result in [7], in [8], in assay [9], in assay [10], in assay [11] and in assay [12] was “inactive” throughout. Further, the Potency entry (in assay [13]; in assay [14]; with Aromatase (Homo sapiens)) was “inactive” throughout.

With `COP(=S)(OC)SCn1nnc2ccccc2c1=O`, the Potency entry in assay [1], in [5], in assay [15], in assay [16], in assay [6] and in assay [7] was “inactive” each time. In addition, the Potency result in assay [9], in assay [10], in assay [18], in [11], in assay [12] and in assay [13] was “inactive” each time. The Potency result in [14] was “inactive”. Besides, the Potency in assay [2] was 43.3 µM (active); in assay [3], 60 µM (active) and 61.1 µM (active); in assay [4], 60 µM (active) and 61.1 µM (active); in the assay with Aromatase (Homo sapiens) it was 54.5 µM (active). Also, in assay [17] (at 70.3 µM (top of the series)), the activity change was -2.47% (inactive) and -4.42% (inactive).

Turning to `ClC(Cl)=C(Cl)C(Cl)=C(Cl)Cl`, the Potency result in assay [1], in [2], in assay [3], in [4], in assay [5] and in assay [6] was “inactive” each time. The Potency result in assay [7], in assay [8], in [9], in [10], in assay [18] and in assay [11] was “inactive” each time. Moreover, the Potency result (in [12]; in assay [13]; in [14]; in the assay with Aromatase (Homo sapiens)) was “inactive” in each case.

As to `C=CC(=O)OCC(CC)(COC(=O)C=C)COC(=O)C=C`, the Potency in [1] was 12.6 µM (active) and 11 µM (active); in assay [2] it was 2.8 µM (active) and 3.06 µM (active); in assay [3], 1.58 µM (active) and 3.06 µM (active); in [4], 2.5 µM (active) and 2.43 µM (active); in assay [5], 7.97 µM (active) and 12.3 µM (active); in [15], 4.48 µM (active). Besides, the Potency is 62.8 µM (active) and 30.6 µM (active) in assay [6]; 8.87 µM (active) and 6.86 µM (active) in assay [19]; 4.99 µM (active) and 6.86 µM (active) in [7]; 3.15 µM (active) and 4.33 µM (active) in assay [8]; 56.4 µM (active) and 54.9 µM (active) in [18]; 22.5 µM [inconclusive] (active) and 9.77 µM [inconclusive] (active) in [11]. Further, the Potency in [14] is 79 µM (active) and 54.5 µM (active); with Aromatase (Homo sapiens), 4.99 µM (active) and 6.86 µM (active). Also, the values for the activity change in assay [17] (at 70.3 µM (top of the series)) and in assay [17] (at 95 µM (top of the series)) were -11.9% (inactive) and -11.2% (inactive), respectively. In addition, in assay [9], the Potency entry was “inactive”.

For `COP(=O)(NC(C)=O)SC` (centres undefined), the Potency entry in assay [1], in assay [5], in assay [6], in [7], in [8] and in [9] was “inactive” in each case. Also, the Potency entry (in assay [18]; in assay [14]; with Aromatase (Homo sapiens)) was “inactive” each time. Besides, the Potency entry in assay [2] is “inactive and 68.6 µM (active)”; in [3] it was “inactive and 27.3 µM (active)”; in [4] it was “inactive and 30.6 µM (active)”.

Consider `CN(C)c1nc(=O)n(C2CCCCC2)c(=O)n1C`, for which the Potency result in assay [1], in assay [2], in assay [3], in assay [4], in assay [5] and in assay [6] was “inactive” throughout. Besides, the Potency entry in [7], in [8], in assay [9], in assay [10], in [18] and in assay [11] was “inactive” throughout. The Potency entry (in assay [12]; in assay [13]; in assay [14]; with Aromatase (Homo sapiens)) was “inactive” in each case.
